# Experimental data reported in ChEMBL document CHEMBL3988442, “University of Dundee, Small-Polar-MMV Screening Library” (2021).
# Screen size: about 69,000 compounds; about 420 (0.61%) showed an effect of 50% or more. The sample holds strong results, similar compounds and a random draw of the others, so the mix is not that of the screen.
# Molecular target: T1, Histidine--tRNA ligase (Leishmania infantum) (UniProt A4I591)
# T1 sequence (whole entry): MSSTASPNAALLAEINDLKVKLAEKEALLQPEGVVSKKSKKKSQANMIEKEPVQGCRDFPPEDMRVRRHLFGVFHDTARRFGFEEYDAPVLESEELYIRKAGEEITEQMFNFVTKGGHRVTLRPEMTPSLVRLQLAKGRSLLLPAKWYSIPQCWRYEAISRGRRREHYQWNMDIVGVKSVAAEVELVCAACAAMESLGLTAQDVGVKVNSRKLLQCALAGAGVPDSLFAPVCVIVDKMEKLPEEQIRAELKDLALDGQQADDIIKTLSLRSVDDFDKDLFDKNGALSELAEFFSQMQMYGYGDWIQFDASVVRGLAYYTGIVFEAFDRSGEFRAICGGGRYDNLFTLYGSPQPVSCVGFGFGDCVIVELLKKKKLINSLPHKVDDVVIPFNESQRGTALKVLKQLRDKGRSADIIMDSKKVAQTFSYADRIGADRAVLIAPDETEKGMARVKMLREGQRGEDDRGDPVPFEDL
# Assay: Leishmania infantum Histidine tRNA synthetase (LdHisRS)
# Assay type: functional
# Parameters: scale not given: in the data most compounds retested in dose-response had high values
# Conditions: 30 µM
row,SMILES,Percent Effect
1,COC(=O)CN1N=C(C(=O)N2CCCC2)S(=O)(=O)c2ccccc21,12.2%
2,O=C(C1CCCC1)N1C[C@@H]2CCN(c3cnccn3)C[C@@H]2C1,30.3%
3,CN(Cc1ccsc1)C(=O)Nc1ccc(=O)n(C)c1,123%
4,O=C(Nc1c(N2CCCC2)cccc1N1CCCC1)c1cnccn1,30.8%
5,Cc1cnc(N2CC[C@@]3(O)CCCC[C@H]3C2)nc1-c1ccnn1C,-3.33%
6,CCCn1nc2c(cc1=O)CN(CCS(C)(=O)=O)CC2,40.5%
7,CC(C)Oc1cccc(CN(C)C(=O)Nc2cccn(C)c2=O)c1,13.9%
8,CCCS(=O)(=O)N1CCO[C@H]2[C@@H](Oc3cccnc3)CC[C@@H]21,16.4%
9,Brc1cccc(C2(CNCc3cc[nH]c3)CCOCC2)c1,40.9%
10,COc1cnc(N2CCN(C)CC2)nc1-c1ccnn1C,13.7%
11,O=C(c1ncccn1)N1C[C@@H]2COC[C@]2(COc2cccnc2)C1,17.3%
12,CCCN(C(=O)c1cccnc1)c1nc2c(s1)CCc1c-2cnn1C,101%
13,CC(NC(=O)c1coc(COc2cccc(F)c2)n1)c1nnc(N)s1 (centres undefined),54%
14,COC1CCN(C(=O)Cn2cccc(C(F)(F)F)c2=O)C1 (centres undefined),18.8%
15,CC(C)n1ncc2c1NC(=O)CC2c1ccccc1Cl (centres undefined),22.5%
16,c1ccc(-n2cc(CNCC3CCCN3c3cccnn3)cn2)cc1 (centres undefined),21.9%
17,CN(Cc1nc(N)c2ccccc2n1)CC1CCCN1c1cccnn1 (centres undefined),21.3%
18,CN(C)CCN1CCO[C@@H]2CN(C(=O)Cc3ccsc3)CC[C@@H]2C1,10%
19,CC(C)N1CCN2C(=O)N(C3CCCCC3)C[C@H]2C1,18.9%
20,Cc1cc(C)cc(N2CCN(Cc3cccc(CCN)c3)CC2=O)c1,8.2%
21,CC(C)n1nc2c(cc1=O)CN(c1ncnc3sccc13)CC2,38.7%
22,O=C(c1ccc(S(=O)(=O)NC2CCC2)cc1)N1CC[C@H]2CNC[C@H]21,-8.06%
23,O=C1CCCC2=C1C(c1ccc(F)cc1F)Nc1nonc1N2 (centres undefined),14.6%

row,SMILES,Percent Effect
1,CNc1cc(-c2cccc(CN)c2)c2cc[nH]c2n1,68.7%
2,O=C1NC[C@@]2(C(=O)O)CN(Cc3ccc(Oc4ccccc4)cc3)C[C@@H]12,12.1%
3,O=C([C@H]1C[C@H]2OCC[C@H]2N(Cc2ccco2)C1)N1CCCO1,22.2%
4,CNC(=O)[C@H]1C[C@@H]2CN(C(=O)c3ccco3)C[C@@H]2N1S(C)(=O)=O,17%
5,O=C(NCc1ccco1)[C@@H]1CC[C@@H]2[C@@H](CCN2Cc2ccc(F)cc2)O1,69.9%
6,CCC(CC)C(=O)Nc1ccc2oc(=O)n(CCN(C)C)c2c1,15.2%
7,Cc1noc(CNc2c(N3CCCC3)cccc2N2CCCC2)n1,6.67%
8,O=C(NCc1ccoc1)Nc1ccc(CN2CCOC2=O)cc1,2.88%
9,O=C1CC(c2ccc(C(=O)O)cc2)c2ncn(-c3ccccc3F)c2N1 (centres undefined),51.7%
10,Cc1ccoc1C(=O)N1CC[C@@H]2O[C@@H](C)C[C@H]2C1,12.3%
11,NCC1Cc2cc(-c3nccc(N4CCC(O)CC4)n3)cc(F)c2O1 (centres undefined),51.4%
12,Cc1ccc(N2CCCC3(COCCN(c4nccs4)C3)C2)nn1 (centres undefined),11.4%
13,O=C(O)CNc1cc(-c2nccnc2N2CCCC2)c2cc[nH]c2n1,20.2%
14,Cn1nc2c(cc1=O)CN(Cc1nc(-c3cccs3)no1)CC2,20.3%
15,Cc1nc(N2CCCC2)nc2c1CCN(C(=O)C1CCC1)CC2,51.3%
16,Cc1nc(-c2cc(F)c3c(c2)CC(CN)O3)c[nH]1 (centres undefined),26.2%
17,Cc1ccc(OCc2occc2C(=O)N2C[C@@H]3[C@@H](CN(C)C)[C@@H]3C2)cc1,15.9%
18,O=C1N(Cc2cccnc2)C[C@H]2CN(S(=O)(=O)c3ccccc3)CCN12,13.5%
19,CSc1ccccc1CN1C[C@@H]2CC[C@H](C1)N(CC1CC1)C2=O,21.6%
20,CCC1=N[C@@]2(CC[C@@H]3CN(CC(C)C)C[C@@H]32)C(=O)N1,11.1%
21,CCCn1nc2c(cc1=O)CN(Cc1nc(C)c3ccccc3n1)CC2,27.1%
22,CC(=O)N1CC[C@H]2CC(=O)N(C3CC3)CC[C@H]2C1,22.2%
23,O=c1c2cnc(N3CCCC3)nc2ccn1-c1cccc(F)c1,13.3%

row,SMILES,Percent Effect
1,c1cncc(-c2ccc3c(c2)CCC32CCNCC2)c1,20%
2,N#Cc1c(SCCN2CCCCC2)sc2c(O)cc(O)nc12,24.7%
3,CC(C)c1nccn1-c1cccc(C2CCCN(C3CCCC3)C2)n1 (centres undefined),22.9%
4,O=C(CS(=O)(=O)Cc1csc(-c2ccc(F)cc2)n1)NCC1CC1,48.2%
5,CCOCC(=O)Nc1cc(C)cnc1OC,9.52%
6,O=C([C@H]1CN(Cc2ccoc2)C[C@H]2OCC[C@@H]12)N1CCCCO1,22.2%
7,COCCNC(=O)[C@H]1CN(Cc2scnc2C)C[C@H]2OCC[C@@H]12,13.3%
8,COCCN(Cc1ccoc1)C(=O)c1ccccn1,16.4%
9,O=C(c1nc2c(s1)CCCN2CC1CC1)N1CCOCC1,94%
10,CC(=O)N1CCN(C(=O)C(C)Nc2ccc3ncsc3c2)CC1 (centres undefined),28.9%
11,O=C(c1ccco1)N1CC[C@H]2[C@H]1CCN2CC1CCOCC1,6.57%
12,CN1CCN(Cc2nnc(C3CCN(C(CO)CO)CC3)n2C)CC1,80.7%
13,COc1ccccc1C1CC(=O)Nc2nc(N3CCCCC3)sc21 (centres undefined),118%
14,Cc1ccc(CN2CC[C@@H]3O[C@@H](C(=O)N4CCN(C)CC4)C[C@@H]32)cc1,9.62%
15,O=c1[nH]nc(-c2cccs2)c2sc(N3CCOCC3)nc12,11.9%
16,Cc1cc(C(=O)N2C[C@H]3CC[C@@H]2CN(C)C3)ccc1Cl,7.14%
17,c1cnc(N2CCO[C@H]3CN(CC4CCCC4)C[C@H]32)cn1,9.91%
18,CCO[C@@H]1CC[C@H]2[C@H]1OCCN2S(=O)(=O)C1CC1,4.17%
19,Cc1ccc(CN2CC[C@@H]3[C@@H](CO[C@H]3CN(C)C)C2)o1,10%
20,CCC1=NOC(CNCc2cnc(-c3ccccc3C)s2)C1 (centres undefined),61.7%
21,c1ncc2c(n1)CN(Cc1nc(-c3ccoc3)no1)CC2,34.9%
22,O=C(NCc1ccco1)[C@@H]1CC[C@@H]2[C@@H](CCN2CC2CC2)O1,23.3%
23,O=C(NC[C@H]1CC[C@H](c2ccnc3ncnn32)CC1)c1ccccn1,7.04%
